Composite z-score and z-score data for 5 molecules are collected here from PubChem BioAssay.

Each structure is given as a SMILES string. Activity calls are given as the source filed them.

The nature of experiment [1]: small molecules captured by biotinylated probe aFSTL3 – biochemical, small-molecule microarray, fluorescence 635/667, stem cell growth factor project, primary screen (AID 1064).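 Further: measures binding of the biotinylated anti-FSTL3 antibody to printed compounds.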 The conditions noted are these: higher = more signal.
Experiment [2] is described as follows: binders from COS7 lysate, DM2A8 probe, primary screen, torsin A project, cell lysate, small-molecule microarray, fluorescence 635/667 (AID 1065). The conditions noted are these: higher = more signal, COS7 lysate expressing mutant human TOR1A.
Experiment [3] in a line: small molecules captured by biotinylated probe aFGF2 – biochemical, small-molecule microarray, fluorescence 635/667, stem cell growth factor project, primary screen (AID 1067).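 Further: measures binding of biotinylated aFGF2 protein to printed compounds on slides; z-score merges feature fluorescence and signal-to-noise across triplicate slides.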 The conditions noted are these: higher = more signal.
A short description of experiment [4]: small molecules captured by biotinylated probe aFGF10 – biochemical, small-molecule microarray, fluorescence 635/667, stem cell growth factor project, primary screen (AID 1071).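 Further: score merges 667 nm spot intensity and signal to noise from triplicate slides.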 The conditions noted are these: higher = more signal.
Experiment [5] addresses Neurogenic locus notch homolog protein 2 (Homo sapiens) (UniProt Q04721). The experiment can be described thus: small molecules binding Notch2 protein – biochemical, small-molecule microarray, 635 nm fluorescence, stem cell growth factors, primary screen (AID 1073). The conditions noted are these: higher = more signal.
The target in experiment [6] is Pro-neuregulin-1, membrane-bound isoform (Homo sapiens) (UniProt Q02297). Nature of the experiment: small molecules binding neuregulin-1 protein – biochemical, small-molecule microarray, fluorescence 635/667, psychiatric disease protein project, primary screen (AID 1075).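 Further: score combines 667 nm spot fluorescence with signal to noise.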 The following applies: NRG1 binding, 635 nm fluorescence, higher = more signal.
Experiment [7] has as its system Neuregulin-1 EGF-like domain. The experiment can be described thus: small molecules binding NRG1 EGF domain – biochemical, small-molecule microarray, 635 nm fluorescence, primary screen (AID 1081).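 Further: binding of the protein to compounds printed on small-molecule microarray slides.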 The conditions noted are these: higher = more signal.
Experiment [8] can be described thus: FRG1 expression reporter modulators in myotubes – cell-based, C2C12 myotubes, firefly/Renilla luciferase, luminescence, FRG1 inhibition for FSHD, primary screen (AID 1084). The conditions noted are these: FRG1 promoter luciferase, higher = more signal, called active from +8 up or from −8 down.
The nature of experiment [9]: small molecules captured by biotinylated probe aFST – biochemical, small-molecule microarray, fluorescence 635/667, stem cell growth factor project, primary screen (AID 1086).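 Further: score merges 667 nm fluorescence with signal-to-noise of each printed compound spot.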 The following applies: higher = more signal.
The nature of experiment [10]: binders of probe aHhip on microarray, primary screen, stem cell growth factor project, biochemical, small-molecule microarray, fluorescence 635/667 (AID 1087).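 Further: score merges spot fluorescence at 667nm with spot signal to noise ratio.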 The conditions noted are these: higher = more signal.
The subject of experiment [11] is PRMT1 (protein arginine N-methyltransferase 1). The experiment can be described thus: small molecules binding arginine methyltransferase PRMT1 – biochemical, small-molecule microarray, 635 nm fluorescence, primary screen (AID 1088).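 Further: binding of Prmt1 protein to compounds spotted on small-molecule microarray slides.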 The following applies: higher = more signal.
Experiment [12] in a line: growth effects on S. cerevisiae YJM789 – YJM789 clinical isolate, OD600, 24 h, basal, primary screen (AID 1089).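 Further: growth of clinical yeast isolate S. cerevisiae YJM 789 seeded 1000 cells per well; test concentration not given here.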 The following applies: higher = more signal, called active from +8 up or from −8 down.
Experiment [13] can be described thus: S. pombe growth modifiers, basal conditions – strain 972, OD600, 24 h, no modulator, primary screen (AID 1090).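 Further: basal condition with compound alone and no growth modifier present; test concentration not given here.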 The following applies: S. pombe 972 growth, higher = more signal, called active from +8 up or from −8 down.
Experiment [14] in a line: budding yeast growth modifiers under rapamycin – strain BY4716, OD600, 96 h, primary screen (AID 1091). Further: test concentration not given here. The conditions noted are these: S. cerevisiae BY4716 + rapamycin, higher = more signal, called active from +8 up or from −8 down.
The target of experiment [15] is Torsin-1A-interacting protein 2 (Homo sapiens) (UniProt Q8NFQ8). The experiment can be described thus: small molecules binding lysate-expressed LULL1 – cell lysate, human LULL1 lysate, 635/667 nm fluorescence, primary screen (AID 1092).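 Further: score merges per-feature 667 nm fluorescence with signal-to-noise.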 The following applies: small-molecule microarray, hLULL1 lysate binding, 635 nm fluorescence; higher = more signal.
Experiment [16] is described as follows: optical density change of DRC41 E. coli – strain DRC41, OD650, 24 h, E. coli filamentation project, primary screen (AID 1093).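 Further: MC1000 strain lacking acrAB efflux and sulA so SOS filamentation is blocked; test concentration not given here.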 The conditions noted are these: E. coli DRC41 growth, higher = more signal, called active from +8 up or from −8 down.
A short description of experiment [17]: probe aLefty2 binding to arrayed compounds – biochemical, biotinylated probe, 635/667 nm fluorescence, primary screen (AID 1094).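 Further: score merges spot fluorescence near 667 nm with spot signal-to-noise ratio.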 The conditions noted are these: small-molecule microarray, higher = more signal.
The subject of experiment [18] is Noggin (protein binding on small-molecule microarray). Nature of the experiment: small molecules binding Noggin protein – biochemical, 635/667 nm fluorescence, primary screen (AID 1095).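 Further: score merges 667 nm feature fluorescence with signal to noise over triplicate slides.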 The conditions noted are these: 635 nm fluorescence, higher = more signal.
The target in experiment [19] is Neurogenic locus notch homolog protein 3 (Homo sapiens) (UniProt Q9UM47). The experiment can be described thus: small molecules binding NOTCH3 protein – biochemical, 635/667 nm fluorescence, primary screen (AID 1096). The conditions noted are these: small-molecule microarray, 635 nm fluorescence, higher = more signal.
Chain of Neurogenic locus notch homolog protein 3 (Homo sapiens) (Q9UM47 whole entry, looked up): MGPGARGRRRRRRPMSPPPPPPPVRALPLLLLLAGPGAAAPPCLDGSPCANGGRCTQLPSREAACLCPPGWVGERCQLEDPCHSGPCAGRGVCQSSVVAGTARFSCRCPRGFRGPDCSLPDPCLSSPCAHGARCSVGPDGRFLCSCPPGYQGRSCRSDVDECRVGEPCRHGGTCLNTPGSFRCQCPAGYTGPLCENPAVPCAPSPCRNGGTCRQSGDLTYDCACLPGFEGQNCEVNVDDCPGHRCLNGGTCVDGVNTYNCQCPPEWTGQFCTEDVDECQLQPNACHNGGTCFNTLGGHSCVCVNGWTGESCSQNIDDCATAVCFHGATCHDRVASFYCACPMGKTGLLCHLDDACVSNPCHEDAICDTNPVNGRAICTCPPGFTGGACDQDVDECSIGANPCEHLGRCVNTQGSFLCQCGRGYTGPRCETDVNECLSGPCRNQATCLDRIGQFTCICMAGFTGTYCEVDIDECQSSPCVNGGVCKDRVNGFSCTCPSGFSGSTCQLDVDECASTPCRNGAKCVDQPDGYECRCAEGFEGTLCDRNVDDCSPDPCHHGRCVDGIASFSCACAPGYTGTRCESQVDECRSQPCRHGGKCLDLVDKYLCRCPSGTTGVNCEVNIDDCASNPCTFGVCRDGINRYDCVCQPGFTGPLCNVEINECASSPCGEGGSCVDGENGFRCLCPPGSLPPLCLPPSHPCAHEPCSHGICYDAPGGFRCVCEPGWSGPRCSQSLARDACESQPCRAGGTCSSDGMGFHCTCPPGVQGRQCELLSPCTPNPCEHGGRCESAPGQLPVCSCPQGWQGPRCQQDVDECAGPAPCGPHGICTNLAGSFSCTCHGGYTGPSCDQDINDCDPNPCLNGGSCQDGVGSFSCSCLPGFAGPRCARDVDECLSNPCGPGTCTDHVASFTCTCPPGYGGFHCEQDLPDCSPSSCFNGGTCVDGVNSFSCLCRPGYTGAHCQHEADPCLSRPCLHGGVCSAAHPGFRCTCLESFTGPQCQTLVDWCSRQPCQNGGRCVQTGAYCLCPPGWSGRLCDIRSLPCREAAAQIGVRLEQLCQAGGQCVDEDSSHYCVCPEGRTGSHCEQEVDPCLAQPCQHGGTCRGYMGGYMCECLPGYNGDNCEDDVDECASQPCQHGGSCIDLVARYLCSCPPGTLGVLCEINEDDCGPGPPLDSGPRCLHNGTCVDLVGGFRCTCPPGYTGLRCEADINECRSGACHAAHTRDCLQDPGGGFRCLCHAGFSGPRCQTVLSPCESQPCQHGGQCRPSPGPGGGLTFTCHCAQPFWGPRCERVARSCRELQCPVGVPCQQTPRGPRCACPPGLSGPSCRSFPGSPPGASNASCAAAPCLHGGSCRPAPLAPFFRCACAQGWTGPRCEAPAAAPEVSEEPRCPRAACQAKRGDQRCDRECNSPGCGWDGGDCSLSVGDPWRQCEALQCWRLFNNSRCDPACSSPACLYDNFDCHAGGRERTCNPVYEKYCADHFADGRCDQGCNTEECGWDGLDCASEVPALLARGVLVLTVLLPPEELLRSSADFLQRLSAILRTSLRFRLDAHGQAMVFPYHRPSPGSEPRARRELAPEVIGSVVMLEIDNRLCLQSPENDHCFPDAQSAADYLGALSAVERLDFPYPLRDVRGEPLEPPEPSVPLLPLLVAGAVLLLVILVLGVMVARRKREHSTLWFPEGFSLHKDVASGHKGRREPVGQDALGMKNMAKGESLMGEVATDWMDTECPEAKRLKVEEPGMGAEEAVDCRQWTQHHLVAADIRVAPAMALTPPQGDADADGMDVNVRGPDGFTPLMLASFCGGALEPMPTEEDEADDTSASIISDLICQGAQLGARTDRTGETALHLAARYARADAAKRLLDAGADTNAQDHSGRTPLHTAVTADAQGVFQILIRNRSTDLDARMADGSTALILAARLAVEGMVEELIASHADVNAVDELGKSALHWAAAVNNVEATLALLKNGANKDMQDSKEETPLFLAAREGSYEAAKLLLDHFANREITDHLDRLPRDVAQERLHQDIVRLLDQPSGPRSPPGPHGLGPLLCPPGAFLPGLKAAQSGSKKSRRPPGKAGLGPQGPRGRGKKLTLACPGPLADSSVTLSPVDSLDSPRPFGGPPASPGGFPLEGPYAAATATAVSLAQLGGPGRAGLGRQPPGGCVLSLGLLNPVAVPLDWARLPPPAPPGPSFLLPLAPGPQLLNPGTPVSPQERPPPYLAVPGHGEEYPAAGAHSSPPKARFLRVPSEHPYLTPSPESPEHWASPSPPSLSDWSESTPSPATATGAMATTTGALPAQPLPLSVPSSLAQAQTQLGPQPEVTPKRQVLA
A short description of experiment [20]: probe aEGFR binding to arrayed compounds – biochemical, biotinylated probe, 635/667 nm fluorescence, primary screen (AID 1097).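 Further: probe is a biotinylated anti-EGFR antibody binding compounds printed on slides; score combines fluorescence near 667 nm and signal to noise of each spot.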 The conditions noted are these: small-molecule microarray, higher = more signal.

Chain of Neurogenic locus notch homolog protein 2 (Homo sapiens) (Q04721 whole entry, looked up, canonical isoform): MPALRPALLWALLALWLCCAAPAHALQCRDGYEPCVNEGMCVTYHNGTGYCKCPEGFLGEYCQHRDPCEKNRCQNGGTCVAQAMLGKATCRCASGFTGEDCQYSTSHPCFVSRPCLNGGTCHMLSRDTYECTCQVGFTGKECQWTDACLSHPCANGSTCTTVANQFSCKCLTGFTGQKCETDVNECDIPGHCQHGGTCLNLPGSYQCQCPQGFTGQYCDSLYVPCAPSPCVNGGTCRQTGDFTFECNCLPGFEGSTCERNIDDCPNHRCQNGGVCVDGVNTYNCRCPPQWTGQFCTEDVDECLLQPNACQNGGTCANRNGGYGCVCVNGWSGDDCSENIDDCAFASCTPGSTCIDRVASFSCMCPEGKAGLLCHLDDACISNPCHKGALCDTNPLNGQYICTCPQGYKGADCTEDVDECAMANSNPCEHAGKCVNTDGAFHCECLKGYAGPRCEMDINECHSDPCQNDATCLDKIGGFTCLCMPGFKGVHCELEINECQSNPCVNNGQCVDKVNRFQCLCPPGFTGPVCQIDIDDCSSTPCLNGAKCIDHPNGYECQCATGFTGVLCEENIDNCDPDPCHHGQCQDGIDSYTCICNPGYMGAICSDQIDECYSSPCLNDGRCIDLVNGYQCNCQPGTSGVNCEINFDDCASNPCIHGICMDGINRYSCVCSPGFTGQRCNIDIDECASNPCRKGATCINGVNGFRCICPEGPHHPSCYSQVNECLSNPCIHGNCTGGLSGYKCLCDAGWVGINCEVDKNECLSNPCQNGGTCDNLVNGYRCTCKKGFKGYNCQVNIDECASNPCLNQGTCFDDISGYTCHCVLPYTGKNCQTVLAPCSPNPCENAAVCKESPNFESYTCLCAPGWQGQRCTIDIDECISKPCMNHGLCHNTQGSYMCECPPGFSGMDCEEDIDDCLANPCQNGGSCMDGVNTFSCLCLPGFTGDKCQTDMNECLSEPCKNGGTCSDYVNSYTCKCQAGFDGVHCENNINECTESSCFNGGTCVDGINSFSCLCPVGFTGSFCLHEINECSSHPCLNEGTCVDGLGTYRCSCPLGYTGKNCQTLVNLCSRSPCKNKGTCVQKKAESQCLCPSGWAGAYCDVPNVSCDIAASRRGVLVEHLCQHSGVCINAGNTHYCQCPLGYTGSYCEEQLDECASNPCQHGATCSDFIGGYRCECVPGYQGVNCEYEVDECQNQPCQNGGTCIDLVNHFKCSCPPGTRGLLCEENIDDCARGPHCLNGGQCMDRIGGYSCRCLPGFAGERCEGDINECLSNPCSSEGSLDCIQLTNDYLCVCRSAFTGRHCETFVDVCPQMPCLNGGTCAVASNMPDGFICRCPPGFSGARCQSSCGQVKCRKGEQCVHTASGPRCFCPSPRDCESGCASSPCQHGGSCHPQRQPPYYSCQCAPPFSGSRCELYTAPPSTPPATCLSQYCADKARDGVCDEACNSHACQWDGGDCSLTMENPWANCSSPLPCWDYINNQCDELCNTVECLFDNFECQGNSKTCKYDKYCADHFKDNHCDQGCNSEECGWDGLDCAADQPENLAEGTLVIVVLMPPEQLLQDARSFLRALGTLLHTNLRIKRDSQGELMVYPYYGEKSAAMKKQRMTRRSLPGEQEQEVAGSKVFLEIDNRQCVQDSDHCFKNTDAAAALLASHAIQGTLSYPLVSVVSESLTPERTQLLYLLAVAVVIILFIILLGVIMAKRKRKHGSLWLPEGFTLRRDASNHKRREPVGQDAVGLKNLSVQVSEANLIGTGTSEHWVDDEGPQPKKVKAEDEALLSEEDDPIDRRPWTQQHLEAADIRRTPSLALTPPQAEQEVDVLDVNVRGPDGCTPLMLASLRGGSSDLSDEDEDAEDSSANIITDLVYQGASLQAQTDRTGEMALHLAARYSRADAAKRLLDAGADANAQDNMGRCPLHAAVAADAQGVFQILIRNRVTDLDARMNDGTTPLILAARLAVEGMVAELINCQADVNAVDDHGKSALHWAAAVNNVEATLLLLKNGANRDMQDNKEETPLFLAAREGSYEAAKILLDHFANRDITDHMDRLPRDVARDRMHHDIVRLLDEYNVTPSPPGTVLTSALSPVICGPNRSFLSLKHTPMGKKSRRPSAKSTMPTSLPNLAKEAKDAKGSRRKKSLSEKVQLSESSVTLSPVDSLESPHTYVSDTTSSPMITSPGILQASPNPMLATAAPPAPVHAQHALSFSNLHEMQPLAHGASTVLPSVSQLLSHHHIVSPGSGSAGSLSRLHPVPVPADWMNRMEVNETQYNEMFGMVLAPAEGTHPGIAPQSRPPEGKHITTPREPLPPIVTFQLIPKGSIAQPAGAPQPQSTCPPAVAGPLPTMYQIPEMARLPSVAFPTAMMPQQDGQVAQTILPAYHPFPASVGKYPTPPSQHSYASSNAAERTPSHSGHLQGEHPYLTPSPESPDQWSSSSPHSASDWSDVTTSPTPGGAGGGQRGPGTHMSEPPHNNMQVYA

On to `O=C1OCCC=C[C@H]2OC34C=CCN(c5ccc(Cl)cc5)C(=O)[C@H]3N(CCCCCO)C(=O)[C@@H]4C12` (stereo not given in full), for which the composite z-score was 0.418 in experiment [1]; 1.77 in [2]; -0.116 in [3]; -0.112 in experiment [4]; 0.0387 in experiment [5]; 1.48 in experiment [6]. The composite z-score is 1.44 in experiment [7]; -0.149 in experiment [9]; -0.0708 in experiment [10]; 0.536 in [11]; 2.68 in experiment [15]; 0.0636 in experiment [17]. Moreover, the composite z-score is -0.261 in [18], 0.0841 in [19] and -0.0671 in [20]. The z-score in experiment [8] is -0.997 (inactive); in [12] it was -0.579 (inactive); in [13] it was -1.99 (inactive); in experiment [14] it was -0.54 (inactive); in experiment [16] it was 1.71 (inactive).

In the case of `C=CCN1C(=O)[C@]2(CC=C)N=C(c3ccc(OCCCO)cc3)O[C@@H]2c2ccccc21`, the composite z-score in experiment [1] amounted to 0.967; in experiment [2], 0.194; in [3] it was 0.123; in experiment [4], 0.0547; in [5] it was 1.05; in experiment [6], 1.03. The composite z-score came to 1.26 in experiment [7]; 0.61 in [9]; 0.0327 in experiment [10]; 1.45 in experiment [11]; 3.13 in [15]; 0.266 in [17]. In addition, the results for the composite z-score in [18], in experiment [19] and in [20] were 1.33, 1.08 and 0.038, respectively. In addition, the z-score in [8] is -1.86 (inactive); in experiment [12], -1.76 (inactive); in experiment [13], -2.79 (inactive); in experiment [14], 0.164 (inactive); in experiment [16], 1.02 (inactive).

`CC(=O)N1Cc2ccccc2C[C@]2(N=C(c3ccc(OCCCO)cc3)O[C@@H]2c2ccccc2)C1=O`: the composite z-score worked out at 0.864 in experiment [1]; 0.688 in experiment [2]; 0.0512 in experiment [3]; 0.458 in [4]; 0.875 in experiment [5]; 1.04 in experiment [6]. In addition, the composite z-score in [7] is 1.34; in experiment [9], 0.33; in experiment [10] it was -0.238; in experiment [11], 1.55; in experiment [15], 3.07; in experiment [17], 0.0081. For the same molecule, the composite z-score in [18] turned out to be 0.648; in experiment [19] it was 1.07; in experiment [20], 0.0557. For the same molecule, the z-score in experiment [8] is -2.24 (inactive); in [12] it was 0.369 (inactive); in experiment [13], -2.91 (inactive); in [14], 13.6 (active); in [16] it was 1.52 (inactive).

For the molecule `C=CC1c2cc(O)c(OC)cc2CCN1Cc1sc2ccccc2c1Cl` (stereo not given), the composite z-score in experiment [1] is 1.12; in experiment [2], 0.396; in experiment [3] it was -0.0316; in [4] it was 0.436; in [5], 1.2; in [6] it was 1.9. Also, the composite z-score in experiment [7] is 1.23; in experiment [9], 0.853; in experiment [10] it was -0.0237; in experiment [11], 0.756; in experiment [15], 2.49; in experiment [17], 0.233. The figures for the composite z-score in experiment [18], in experiment [19] and in experiment [20] were 0.123, 0.968 and 0.0673, respectively. Besides, the z-score in experiment [8] is -0.732 (inactive); in experiment [12], -1.62 (inactive); in [13], -19.2 (active); in experiment [14], -0.399 (inactive); in [16], -0.368 (inactive).

As to `O=C1NC(=O)C2C1C=CC(C(O)c1c(F)cccc1Cl)N2Nc1ccccn1` (stereo not given), the composite z-score in experiment [1] turned out to be 0.154; in [2] it was 0.238; in [3] it was 0.0182; in experiment [4], 0.474; in [5] it was 0.55; in experiment [6] it was 1.53. For the same molecule, the composite z-score was 0.633 in [7]; -0.014 in experiment [9]; 0.0576 in [10]; 0.409 in experiment [11]; -0.191 in experiment [15]; 0.21 in [17]. Moreover, the composite z-score in experiment [18] was 0.148; in [19], 0.01; in experiment [20] it was 0.213. For the same molecule, the z-score was 0.569 (inactive) in experiment [8]; 0.107 (inactive) in [12]; 0.983 (inactive) in [13]; 0.0515 (inactive) in experiment [14]; -0.764 (inactive) in experiment [16].
